Laboratory results as given in PubChem BioAssay (NCI).
“And” between values parts separate entries of the source, which are not always exact repeats. Equal entries are not always repeated. About 79,000 compounds went through this panel and 15% of them were active in at least one assay; those are over-represented in the sample as a whole. Some structures have more than one record in an assay (separate samples or runs), and their calls can disagree. The source made the active and inactive calls. No stated cut-off is given here; in the data, active means growth inhibition above about 70%; inactive means the rest.

What was measured:
[1] = NCI Yeast Anticancer Drug Screen. Data for the rad50 strain (AID 155);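 further: 0% = growth of vehicle-only cultures of the same strain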; conditions: S. cerevisiae rad50 strain growth inhibition; at 50.0 µM; stronger effect = higher value
How it was run: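 A DNA repair-deficient yeast mutant serves as the test organism; compound-induced growth inhibition is calculated against vehicle-treated cells.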

[2] = NCI Yeast Anticancer Drug Screen. Data for the mec2-1 strain (AID 157); conditions: S. cerevisiae mec2-1 strain, at 50.0 µM, stronger effect = higher value
How it was run: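 Readout is yeast growth inhibition, normalised to vehicle-treated controls, in the mec2-1 strain exposed to compound.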

[3] = NCI Yeast Anticancer Drug Screen. Data for the sgs1 mgt1 strain (AID 161);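 further: 0% = growth of cultures given vehicle only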; conditions: S. cerevisiae sgs1 mgt1 strain, at 50.0 µM, stronger effect = higher value
How it was run: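 Yeast cells carrying a defined DNA-repair defect were exposed to test compounds. Growth inhibition was measured relative to vehicle-treated controls.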

[4] = NCI Yeast Anticancer Drug Screen. Data for the cln2 rad14 strain (AID 165);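 further: 0% = growth equal to vehicle treated cultures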; conditions: S. cerevisiae cln2 rad14 strain, at 50.0 µM, stronger effect = higher value
How it was run: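 Relative to vehicle controls, growth inhibition of compound-treated cln2 rad14 yeast was recorded.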

[5] = NCI Yeast Anticancer Drug Screen. Data for the bub3 strain (AID 167); conditions: S. cerevisiae bub3 mutant strain, at 50.0 µM, stronger effect = higher value
How it was run: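 Inhibition values come from growth of compound-treated mutant yeast normalised to vehicle-treated controls.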

[6] = NCI Yeast Anticancer Drug Screen. Data for the mlh1 rad18 strain (AID 175); conditions: S. cerevisiae mlh1 rad18 strain growth inhibition; at 50.0 µM; stronger effect = higher value
How it was run: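 Test agents were incubated with a yeast strain of defined genotype (DNA damage repair defect). Inhibition of growth was derived by comparison with vehicle-exposed cultures.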

| Structure (SMILES) | growth inhibition [1] | growth inhibition [2] | growth inhibition [3] | growth inhibition [4] | growth inhibition [5] | growth inhibition [6] |
| --- | --- | --- | --- | --- | --- | --- |
| [Br][Co][Br].[NH-]CC[NH-].[NH-]CC[NH-] | 28.4% (inactive) | 15.6% (inactive) | 18.4% (inactive) | -6.95% (inactive) | 22.9% (inactive) | 17.8% (inactive) |
| Cc1cc(S(=O)(=O)[O-])ccc1-n1nc(C)[c-](N=Nc2cc(S(=O)(=O)[O-])ccc2C(=O)[O-])c1=O.[Cr+3].[Na+].[OH-] (stereo not drawn) | -19.4% (inactive) | -30.5% (inactive) | -11.6% (inactive) | -35.4% (inactive) | -16.3% (inactive) | -17.1% (inactive) |
| CCC(C)CC(C)N (stereo not drawn) | 0.6% (inactive) | 2.7% (inactive) | 14.5% (inactive) | 2.65% (inactive) | -2.45% (inactive) | 9.15% (inactive) |
| COc1ccc(/C=C\c2cc(OC)c(OC)c(OC)c2)cc1OC(=O)CCC(=O)O | -13.1% (inactive) | -12.3% (inactive) | 8.7% (inactive) | 24.1% (inactive) | 14.2% (inactive) | -27.1% (inactive) |
| CC1=NN(c2cccc(S(=O)(=O)O)c2)C(=O)C1N=Nc1cc(Cl)cc(S(=O)(=O)O)c1O.O.[Cr] (stereo not drawn) | -19.4% (inactive) | -25.1% (inactive) | 3.1% (inactive) | -0.7% (inactive) | 8.35% (inactive) | 9.35% (inactive) |
| CN(C)CCSC(c1ccccc1)c1ccc(Br)cc1 (stereo not drawn) | 32.5% (inactive) | 20.1% (inactive) | 52.4% (inactive) | 58.6% (inactive) | 34.4% (inactive) | 62.2% (inactive) |
| COc1ccc2c3c1OC1C(C)(O)C(O)CC4C(C2)N(C)CCC341 (stereo not drawn) | -3.55% (inactive) | -4.95% (inactive) | -16.2% (inactive) | 9.3% (inactive) | 4.4% (inactive) | 14.1% (inactive) |
| C=C(C)C1(CC)C(=O)NC(=O)N(C)C1=O (stereo not drawn) | 11.8% (inactive) and -4.5% (inactive) | 7.5% (inactive) and 9.4% (inactive) | -1.25% (inactive) and -7.5% (inactive) | 10.2% (inactive) and -11.2% (inactive) | 3.65% (inactive) and 1.5% (inactive) | -7.95% (inactive) and -13.1% (inactive) |
| C[C@]12C=CC(=O)NC[C@@H]1CC[C@@H]1[C@@H]2CC[C@]2(C)[C@@H](OC(=O)COc3ccc(N(CCCl)CCCl)cc3)CC[C@@H]12 | 18.1% (inactive) | 5.05% (inactive) | 8.1% (inactive) | 1.2% (inactive) | 3.05% (inactive) | -7.65% (inactive) |
| O=c1cc(O)c1=O | 23.2% (inactive) | 18% (inactive) | -6.05% (inactive) | 14.9% (inactive) | 16.8% (inactive) | 31.9% (inactive) |
| CC(=O)c1ccccc1O.[Cr] | 3.05% (inactive) | -32.3% (inactive) | 19.3% (inactive) | 3.75% (inactive) | -18.3% (inactive) | 21.2% (inactive) |
| c1cc2c(cc1C1OCC3C(c4ccc5c(c4)OCO5)OCC13)OCO2 (stereo not drawn) | 75.1% (active) and 30.8% (inactive) | 74.6% (active) and -0.05% (inactive) | 82.5% (active) and 57.4% (inactive) | 44.4% (inactive) and 34.4% (inactive) | 81.5% (active) and 54.3% (inactive) | 67% (inactive) and 31.7% (inactive) |
| O=C(NC(=S)N1CC1)c1ccccc1 | -13.9% (inactive) | -43.4% (inactive) | -7% (inactive) | -7.8% (inactive) | -26.4% (inactive) | -36.3% (inactive) |
| O=C1NC(=O)C2(O)NC(=O)NC2(O)N1 (stereo not drawn) | -27.1% (inactive) | -9.5% (inactive) | 3.15% (inactive) | -10.8% (inactive) | -22.4% (inactive) | 18.1% (inactive) |
| CN1Cc2cc3cc4c(cc3nc2N(C)C1)OCCO4 | 1.5% (inactive) | 12.2% (inactive) | -1.5% (inactive) | 11.4% (inactive) | 8.9% (inactive) | 15.1% (inactive) |
| CNC(Cc1ccccc1)c1cccc(O)c1 (stereo not drawn) | 4.5% (inactive) | -6.2% (inactive) | -1.3% (inactive) | -24.9% (inactive) | 0.4% (inactive) | -5.15% (inactive) |
| CCOc1ccc(OCC)c(C(O)C(C)NC(C)C)c1 (stereo not drawn) | -0.55% (inactive) | 9.1% (inactive) | 6% (inactive) | 0.1% (inactive) | -3.6% (inactive) | -10.2% (inactive) |
| NNc1ncc[nH]1 | -0.05% (inactive) | 1.2% (inactive) | -9.2% (inactive) | -1% (inactive) | 12.8% (inactive) | 4.55% (inactive) |
| c1cc[n+]2c3c(sc2c1)CCC3 | 9.75% (inactive) | -8.2% (inactive) | -5.25% (inactive) | -4.15% (inactive) | -6.7% (inactive) | -26.8% (inactive) |

| Structure (SMILES) | growth inhibition [1] | growth inhibition [2] | growth inhibition [3] | growth inhibition [4] | growth inhibition [5] | growth inhibition [6] |
| --- | --- | --- | --- | --- | --- | --- |
| O=C(COc1ccc(Cl)c(Cl)c1)NCCc1cc[n+](Cc2ccc(Cl)cc2S(=O)(=O)F)cc1 | 7.45% (inactive) | 5.4% (inactive) | -9.05% (inactive) | 31.5% (inactive) | 1.8% (inactive) | 11.9% (inactive) |
| CCN(CC)C(=S)SC1C(=O)NC(=O)NC1=O | 23.3% (inactive) | -15.4% (inactive) | 20.1% (inactive) | 20.6% (inactive) | 1.9% (inactive) | 16.1% (inactive) |
| CC(C)C1CN1CC(O)Cn1ccnc1[N+](=O)[O-] (stereo not drawn) | -15.2% (inactive) | -17.8% (inactive) | -19.1% (inactive) | 0% (inactive) | 7.35% (inactive) | -19.2% (inactive) |
| O=c1c2ccccc2oc2ccccc12 (tested in a mixture with another compound) | 18.9% (inactive) | 17.7% (inactive) | 11.7% (inactive) | 10.2% (inactive) | 23.2% (inactive) | 17.1% (inactive) |
| CC(C)CCCCCc1ccc(OCCOc2ccc(C(=O)Nc3ccc(S(=O)(=O)F)cc3[N+](=O)[O-])cc2)cc1 | 42.1% (inactive) | -8.75% (inactive) | 26.2% (inactive) | -11.7% (inactive) | 0.5% (inactive) | 9.85% (inactive) |
| COc1ccc2c(c1O)CNCC2c1ccc(O)cc1O (stereo not drawn) | 0.6% (inactive) | -12% (inactive) | -7.25% (inactive) | -11.9% (inactive) | -24.8% (inactive) | -2% (inactive) |
| CC(=O)OC1=CCC2(C)C(CCC3C4CCC(OC(C)=O)C4(C)CCC32)C1=O (stereo not drawn) | 87.5% (active) | 79.4% (active) | 87.5% (active) | 72.3% (active) | 73.5% (active) | 85.3% (active) |
| CCCCC(CC)COP(OCC(CC)CCCC)OCC(CC)CCCC.[Br][Hg][Br] (stereo not drawn) | 4.55% (inactive) | -3.1% (inactive) | -10.8% (inactive) | -8.25% (inactive) | -8.95% (inactive) | -6.4% (inactive) |
| C1=C\CCC2SC2CC/1 (stereo not drawn) | 2.1% (inactive) | -16.9% (inactive) | -5.95% (inactive) | -14.6% (inactive) | 12.4% (inactive) | -7.5% (inactive) |
| CC(=O)CC(C)=O.CC(=O)CC(C)=O.[Ni] | -39% (inactive) | -31.4% (inactive) | -1.1% (inactive) | 31.1% (inactive) | -6.35% (inactive) | -25.4% (inactive) |
| Cc1ccc(SP(=S)(Sc2ccc(C)cc2)Sc2ccc(C)cc2)cc1 | 11.7% (inactive) | -65.8% (inactive) | -4.15% (inactive) | -29.9% (inactive) | -12.2% (inactive) | 10% (inactive) |
| CN1CN(c2ccccc2)C2(CCN(CCCSc3ccccc3NC(=O)/C=C/c3ccccc3)CC2)C1=O | 20% (inactive) | -3.95% (inactive) | 18.8% (inactive) | 18.9% (inactive) | 41.3% (inactive) | 34.2% (inactive) |
| NC(=O)Cc1nn[nH]n1 | -16.4% (inactive) | -13.8% (inactive) | -27.1% (inactive) | 5.95% (inactive) | -7.35% (inactive) | -21.9% (inactive) |
| COc1cc2c(cc1OC)C13CCN4CC5=CCOC6CC(=O)N2C1C6C5CC43 (stereo not drawn) | -13% (inactive) and 7.35% (inactive) | -43.9% (inactive) and -36.3% (inactive) | -20.9% (inactive) | 4% (inactive) | -8.6% (inactive) | -0.6% (inactive) and -1.65% (inactive) |
| Cc1nnnn1C | -13.2% (inactive) | -11.6% (inactive) | -18.9% (inactive) | -10.9% (inactive) | -19.1% (inactive) | -13.9% (inactive) |
| CCOP(=O)(OCC)Oc1ccc([N+](=O)[O-])c(CC)c1 | -2.55% (inactive) | -3.55% (inactive) | -0.3% (inactive) | 3.5% (inactive) | 18.5% (inactive) | -8.25% (inactive) |
| O=C(CP(=O)(O)O)NC(CC(=O)OCc1ccccc1)C(=O)OCc1ccccc1 (stereo not drawn) | 12.8% (inactive) and 33% (inactive) | 7.65% (inactive) and -0.7% (inactive) | 16.9% (inactive) and 20.3% (inactive) | 14.9% (inactive) and 12.6% (inactive) | 2.05% (inactive) and 1.2% (inactive) | -3.4% (inactive) and 3.45% (inactive) |
| CCCCSP(SCCCC)N1CCCCC1 | 94.7% (active) | 89.4% (active) | 91.3% (active) | 31.1% (inactive) | 79.8% (active) | 88% (active) |
| COC(=O)c1ccccc1NC(=O)C(=O)CC(=O)CC(c1ccccc1)c1c(O)c2ccccc2oc1=O (stereo not drawn) | -15.7% (inactive) | -3.5% (inactive) | 15.9% (inactive) | 11.3% (inactive) | 24.9% (inactive) | 21.2% (inactive) |
